From PubChem BioAssay AID488969 (Vanderbilt High Throughput Screening Facility, 2010)
Over roughly 110,000 compounds, “z-score” has its median near -0.1; the highest 2% begin near 2. The full list was thinned out, with the highest values kept by preference. Active and inactive are the calls of the source.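 Rule for the calls: active = z-score in the third read window above 3 or below -3; inactive = the rest.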

Biological target: Metabotropic glutamate receptor 8 (Rattus norvegicus) (UniProt P70579)
Sequence (P70579 whole entry, looked up): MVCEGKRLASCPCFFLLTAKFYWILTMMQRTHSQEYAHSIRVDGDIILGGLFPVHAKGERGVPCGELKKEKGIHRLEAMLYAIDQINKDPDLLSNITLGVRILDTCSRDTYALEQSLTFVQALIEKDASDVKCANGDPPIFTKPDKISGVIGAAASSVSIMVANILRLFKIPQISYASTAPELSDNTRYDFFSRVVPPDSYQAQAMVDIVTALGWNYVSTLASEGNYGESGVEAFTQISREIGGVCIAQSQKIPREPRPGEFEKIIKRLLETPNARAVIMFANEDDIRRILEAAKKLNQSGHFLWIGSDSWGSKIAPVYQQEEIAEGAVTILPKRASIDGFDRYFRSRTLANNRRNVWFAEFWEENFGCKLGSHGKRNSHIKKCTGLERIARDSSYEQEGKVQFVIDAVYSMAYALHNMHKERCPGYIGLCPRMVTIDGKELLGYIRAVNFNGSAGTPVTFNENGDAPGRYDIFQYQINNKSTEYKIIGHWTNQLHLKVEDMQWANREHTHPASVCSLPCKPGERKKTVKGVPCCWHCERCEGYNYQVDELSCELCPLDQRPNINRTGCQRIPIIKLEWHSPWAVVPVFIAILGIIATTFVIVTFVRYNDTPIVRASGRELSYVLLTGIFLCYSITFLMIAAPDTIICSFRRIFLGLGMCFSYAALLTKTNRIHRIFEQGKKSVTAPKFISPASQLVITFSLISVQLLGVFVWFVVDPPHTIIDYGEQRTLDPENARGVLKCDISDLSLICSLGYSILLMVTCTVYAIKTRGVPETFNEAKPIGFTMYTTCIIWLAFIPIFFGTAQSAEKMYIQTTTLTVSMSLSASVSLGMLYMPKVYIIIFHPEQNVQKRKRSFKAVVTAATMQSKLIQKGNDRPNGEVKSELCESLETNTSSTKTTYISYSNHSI
Assay: rat mGluR8 modulators via GIRK flux, primary screen, cell-based, thallium flux, HTS (AID 488969)
Conditions: HEK293 rat mGluR8, GIRK (G protein-gated inwardly rectifying potassium channel) thallium flux, FluoZin2; at 10 µM; stronger effect = higher value; submaximal glutamate (EC20) added with thallium

| Compound | z-score |
| --- | --- |
| Cc1ccc(C(=O)CC(=O)c2cccc(F)c2)c(O)c1 | 8.38 (active) |
| Cc1ccc(C)c(NC(=S)NNC(=O)c2ccco2)c1 | -0.0706 |
| CC(=O)N1CCN(CC(=O)Nc2ccc(Cl)c(S(=O)(=O)N(C)C)c2)CC1 | -0.0302 |
| COc1ccc(C(=O)NC(=S)NC(C)(C)C)cc1Br | 0.436 |
| CC(C)C(=O)Nc1nnc(-c2ccccc2)o1 | 0.162 |
| Cc1cc(C)n(-c2ccc(C)c(Cl)c2)n1 | -0.078 |
| CCN1C(=O)/C(=C\N(C)C)NC1=S | -0.121 |
| Cc1cc(C)n(-c2nc3ccccc3nc2N2CCN(C(=O)c3ccc(Cl)cc3)CC2)n1 | -1.16 |
| CC1(C)Cc2nc3sc4c(OCc5ccccc5)ncnc4c3cc2CO1 | -0.0531 |
| COC(=O)c1ccccc1NC(=O)c1cc(-c2ccc(O)cc2)on1 | -0.322 |
| CCCN1C2=NCCCN2c2ccccc21 | 0.397 |
| COc1nc(-c2ccccc2)ccc1-c1noc(-c2ccccc2)n1 | 0.293 |
| Cc1ccc(/C=C2/CCc3c([nH]c4ccccc34)C2=O)cc1 | 0.107 |
| Cc1cnc(NC(=O)COc2ccccc2Cl)s1 | 3.06 (active) |
| COc1cc(NC(=O)c2cc(OC)c(OC)c(OC)c2)c(OC)cc1NC(=O)CN1CCCCC1 | -2.33 |
| CC(C)OCCCNC(=O)c1cccc(NC(=O)c2ccccc2)c1 | 2.99 |

| Compound | z-score |
| --- | --- |
| COc1ccc(CSc2cccc3cccnc23)cc1[N+](=O)[O-] | 0.224 |
| COc1ccc(CCNC(=O)CSc2nnc(CNC(=O)c3ccco3)o2)cc1OC | 0.382 |
| CCn1c(SCc2ccc(Cl)cc2)nnc1-c1ccccc1 | 3.4 (active) |
| O=C1c2ccccc2C(=O)c2c1ccc(C(=O)N1CCCCC1)c2NCCO | 0.68 |
| Cc1cc(C)c2nc(SCC(=O)NCCC3=CCCCC3)cc(C)c2c1 | 3.98 (active) |
| S=C(NCCc1ccccc1)N/N=C/c1c(Cl)cccc1Cl | 0.353 |
| CCOc1ccc(-c2noc(COC)n2)cc1OC | -0.328 |
| O=S(=O)(N/N=C/c1cn(Cc2ccccc2)c2ccccc12)c1ccccc1 | -0.216 |
| CCOC(=O)CSc1nnc(CNc2cccc(Cl)c2)n1-c1ccccc1 | 2.85 |
| O=C(c1ccc(Cn2c(=O)[nH]c3ccccc3c2=O)cc1)N1CCN(c2ccc(Cl)cc2)CC1 | -0.127 |
| COc1ccc(/C=C2\C(=O)N(c3c(Cl)cc(Cl)cc3Cl)N=C2NC(=O)c2cccc([N+](=O)[O-])c2)cc1 | -0.0535 |
| Cn1nnc(NC(=O)c2ccc3ccccc3c2)n1 | -1.31 |
| CCn1nnc(-c2ccccc2NC(=O)c2cc(OC)cc(OC)c2)n1 | -0.139 |
| Cc1nonc1OCC(C)(COc1nonc1C)NC(=O)c1ccccc1 | -0.133 |
| CC(=O)Nc1ccc(S(=O)(=O)NNC(=O)c2cc3c4ccccc4n(C)c3s2)cc1 | -0.78 |
